Assay results from PubChem BioAssay (NCATS).
Records with an inconclusive call do not appear. Entries that show only a call come without a potency. Unmarked numbers belong to inactive results. The source made the active and inactive calls. Calls come from the whole dose curve; as a rule, active = well fitted inhibition curve with a large enough effect; inconclusive = small, poorly fitted or top-dose-only effect; inactive = flat fitted curve, though single readings scatter.

Molecular target: Phospholipid hydroperoxide glutathione peroxidase GPX4 (Homo sapiens) (UniProt P36969)
Sequence (P36969 whole entry, looked up): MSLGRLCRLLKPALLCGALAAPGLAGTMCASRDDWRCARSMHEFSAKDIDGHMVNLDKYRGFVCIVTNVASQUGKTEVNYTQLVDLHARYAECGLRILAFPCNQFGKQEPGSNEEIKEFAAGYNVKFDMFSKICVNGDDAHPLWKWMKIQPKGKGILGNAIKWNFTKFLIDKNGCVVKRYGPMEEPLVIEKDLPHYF
Assay: Primary qHTS Assay for Inhibitors of Recombinant Selenoprotein Glutathione Peroxidase 4 (GPX4) (AID 1845192); note: nearly all actives have a fitted effect of over 65% in size
Details: recombinant GPX4, GR-coupled NADPH fluorescence, 15 min; series mostly up to 50 µM
How it was run: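 GR-coupled assay: recombinant GPX4 preincubated 30 min with compound at room temperature; final 200 nM GPX4, 1 mM GSH, 0.5 mM cumene hydroperoxide, 0.5 mM NADPH, 100 nM GR, 0.01% BSA, pH 7.5 Tris. NADPH fluorescence (340/450 nm) read at 0 and 15 min.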
Potency is the fitted concentration of half-maximal effect.

SMILES	Potency	activity change, negative = inhibition
COC1=CC(=O)O[C@@H](CCc2ccccc2)C1	inactive	–
CN1C(=O)N(c2ccc(C#N)c(C(F)(F)F)c2)C(=O)[C@]1(CO)c1ccccc1	inactive	–
CC(C)CCON=O	inactive	–
CCCCCCn1c(=O)c(C(=O)Nc2ccc(C(=O)OCCC)cc2)c(O)c2ccccc21	–	18.5% [at 9.73 µM]
O=[N+]([O-])c1ccccc1	inactive	–
CO[C@@H]1[C@H](O)[C@@H](O[C@@H]2C[C@H]3CC[C@@H]4C(CC[C@]5(C)[C@@H](C6=CC(=O)OC6)CC[C@]45O)[C@@]3(C)[C@H](O)C2)O[C@H](C)[C@@H]1O[C@@H]1O[C@H](CO)[C@@H](O)[C@H](O)[C@H]1O (some centres undefined)	inactive	–
COC1CC(OC2CCC3(C)C(=CCC4C3CCC3(C)C(C(C)OC5OC(COC6OC(CO)C(O)C(O)C6O)C(O)C(O)C5O)CCC43O)C2)OC(C)C1OC1OC(C)C(O)C(OC)C1O (centres undefined)	inactive	–
CO[C@H]1[C@H](O)[C@H](O[C@H]2CC[C@]3(C)C4CC[C@]5(C)[C@H](C6=CC(=O)OC6)CC[C@]5(O)C4CC[C@@H]3C2)O[C@@H](C)[C@@H]1O (some centres undefined)	inactive	–
O=C(O)c1ccnc2cc(C(OCCN3CCCCC3)c3ccccc3Cl)[nH]c12 (centres undefined)	inactive	–
CCC(=O)O[C@@](Cc1ccccc1)(c1ccccc1)[C@@H](C)CN(C)C	inactive	–
Cc1[nH]c2ccc(O)cc2c1CCN	inactive	–
COc1cc(C)[nH]c(=O)c1CNC(=O)c1c(C)n([C@H](C)C2CCOCC2)c2ccccc12	inactive	–
CN1CCCC1CCOC(c1cc2nccc(C(=O)O)c2[nH]1)c1ccccc1Cl (centres undefined)	inactive	–
COC1CC(O[C@H]2CC[C@]3(C=O)C4CC[C@]5(C)[C@@H](C6=CC(=O)OC6)CC[C@]5(O)[C@@H]4CC[C@]3(O)C2)OC(C)C1O[C@@H]1O[C@H](CO)[C@@H](O)[C@H](O)[C@H]1O (some centres undefined)	inactive	–
Cn1ncnc1COc1nn2c(-c3c(F)cccc3F)nnc2cc1C1CCC1	inactive	–
CC(C)[C@@H](CN1CC[C@@](C)(c2cccc(O)c2)[C@@H](C)C1)NC(=O)[C@H]1Cc2ccc(O)cc2CN1	inactive	–
COC(=O)C12C(=O)C(C)(O)C(=O)C1(C)C(C)=CC1C34CCC(OC3=O)C(C)(CO)C4CCC12C (centres undefined)	inactive	–
C=C(C)[C@H]1O[C@H]2CC[C@@]3(C)[C@@](O)(CC[C@H]4[C@@H]5OC(C)(C)[C@H]6C[C@@H]7C(=C)Cc8c(Cl)cc9[nH]c(c5c9c8[C@@]76O)[C@@]43C)[C@]23O[C@@H]3[C@H]1O	inactive	–
C=CCN1CCC23c4c5ccc(O)c4O[C@H]2C(=O)CC[C@@]3(O)C1C5 (some centres undefined)	inactive	–
C=C[C@H]1CN2CC[C@H]1C[C@@H]2[C@@H](O)c1ccnc2ccccc12	inactive	–

SMILES	Potency	activity change, negative = inhibition
CC(C)(C)OC(=O)NC1[C@H]2CNC[C@@H]12 (some centres undefined)	inactive	–
Clc1ccc(OCC2=NCCN2)cc1Cl	inactive	–
CC(C)(C)c1cc(C(C)(C)C)c2c(c1)C(O)(C(F)(F)F)C(=O)O2 (centres undefined)	inactive	–
CCOc1ccccc1-n1c(C(C)N2CCN(C(=O)COc3ccc(Cl)cc3)CC2)nc2ccccc2c1=O (centres undefined)	inactive	–
CCCCCCC(=O)O[C@H]1CC[C@H]2[C@@H]3CC[C@H]4CC(=O)C=C(C)[C@]4(C)[C@H]3CC[C@]12C	6.31 µM (active)	–
CC[C@H]1CN2CC[C@H]1C[C@H]2[C@H](O)c1ccnc2ccc(OC)cc12	inactive	–
COC1CC(OC2CCC3(C=O)C(CCC4C3CCC3(C)C(C5=CC(=O)OC5)CCC43O)C2)OC(C)C1OC1OC(CO)C(O)C(O)C1O (centres undefined)	inactive	–
CC(=O)OC1CC(O)C2(C)C(CC(OC(C)=O)C3(C)C2CCC2(C)C(c4ccoc4)C(=O)C4OC423)C1(C)C (centres undefined)	inactive	–
CC1=C2C[C@H]3[C@@H](CC=C4C[C@@H](O)CC[C@@]43C)[C@@H]2CC[C@]12O[C@@H]1C[C@H](C)CN[C@H]1[C@H]2C	inactive	–
CCN1C[C@]2(OC(=O)c3ccccc3NC(C)=O)CC[C@H](OC)[C@@]34[C@@H]2C[C@@H]([C@@H]13)[C@@]1(O)C[C@H](OC)[C@H]2C[C@@H]4[C@]1(O)[C@H]2OC	inactive	–
O=C(O)C(Cl)(Cl)Cl	inactive	–
C[C@H](NC(=O)Cc1cc(F)cc(F)c1)C(=O)N[C@@H]1N=C(c2ccccc2)c2ccccc2N(C)C1=O	inactive	–
c1ccc2cc(CC3=NCCN3)ccc2c1	inactive	–
OC1(c2ccc(Cl)cc2)c2ccccc2C2=NCCN21 (centres undefined)	inactive	–
CCCN1CCO[C@H]2c3cc(O)ccc3OC[C@@H]21	inactive	–
CCCCCOc1cc2c(cc1-c1cc(/C=C/C(=O)O)ccc1O)C(C)(C)CCC2(C)C	inactive	–
C/C=C(\C)C(=O)OC1CC2C(CC=C3CC(OC4CC(OC)C(OC5CC(OC)C(OC6OC(C)C(OC7OC(CO)C(O)C(O)C7O)C(OC)C6O)C(C)O5)C(C)O4)CCC32C)C2(O)CCC(C(C)=O)C12C (centres undefined)	inactive	–
N=C(N)c1ccc(CS(=O)(=O)F)cc1	inactive	–
CN[C@H]1[C@H](O)[C@H](O[C@@H]2[C@@H](O)[C@H](O[C@H]3O[C@H]([C@H](C)O)[C@@H](O)[C@H](O)[C@H]3N)[C@@H](N)C[C@H]2N)OC[C@@]1(C)O	inactive	–
